This passage reports Inhibition results from ChEMBL document CHEMBL4513149, “CO-ADD screening of MMV (CH) - MMV compounds” (2021).

Molecules are shown by their SMILES. Entries with a potency or affinity are not part of this list.

One may read the Inhibition as the drop in the measured response relative to a control, in per cent.

The subject of this test is Candida albicans. To be noted: 20 µM.
In the case of `Cc1cc(O)nc(-n2nc(C)cc2C)n1`, the Inhibition was found to be 69.6%.

Take `CC(=O)O.CC(=O)O.Nc1ncnc2c1ncn2[C@@H]1O[C@H](COS(=O)(=O)NC(=O)c2ccccc2O)[C@@H](O)[C@H]1O`: the Inhibition worked out at 1.66%.

On to `O=C(C1CCN(c2nnnn2-c2ccccc2)CC1)N1CCc2ccccc2C1`, for which the Inhibition came to 2.89%.

`CC(C)(C)c1cc(C(=O)N2CCN(c3nccnc3C#N)CC2)n(Cc2ccccc2)n1`: the Inhibition is 6.36%.

On to `CS(=O)(=O)c1cccc(-c2cnc3[nH]cc(-c4ccc(CCC(=O)O)cc4)c3c2)c1`, for which the Inhibition was determined as 11.3%.

Take `O=C(CCC1CCCCC1)Nc1cccc(-c2nnc(-c3ccco3)o2)c1`: the Inhibition amounted to 5.6%.

Turning to `CC(C)n1ncc2c(C(=O)NCC(c3cccs3)N3CCOCC3)cc(-c3ccccc3)nc21` (stereo not given), the Inhibition was found to be 4.59%.

For the compound `CCOc1ccc2cc(-c3nn(C(C)(C)C)c(N)c3C(N)=O)cnc2c1.Cl`, the Inhibition stood at 2.56%.

`CNc1snc(C)c1C(=O)NCCOc1ccc(OC)cc1`: the Inhibition worked out at 3.15%.

Turning to `COc1cc(CN2CCC3(C=Cc4ccccc43)CC2)cc2c1OCO2`, the Inhibition is -0.19%.

Take `COc1cccn2c(C(=O)N3CCCCC3)c(C(F)(F)F)nc12`: the Inhibition is 1.9%.

Take `Cc1cc(OCC(=O)Nc2ccc(C(C)C)cc2)n(C)c(=O)c1C#N`: the Inhibition stood at 4.91%.

Turning to `Nc1ncnc2[nH]nc(Cc3cccc4ccccc34)c12`, the Inhibition amounted to 3.76%.

As for `O=C1N(Cc2cc3ccccc3s2)CC2CN(Cc3ccccc3)CCN12` (stereo not given), the Inhibition is 2.62%.

`NC(=O)c1cc(Br)ccc1OCCOc1ccccc1`: the Inhibition stood at 10.7%.

For `Cc1cc2ccccc2n1CC(=O)N1CC(C(=O)N2CCCCC2)Oc2ccccc21` (stereo not given), the Inhibition was 4.16%.

`CC(C)c1ncc(-c2ccncc2)c([C@H]2CC[C@H](CNC(=O)c3cccnc3)CC2)n1`: the Inhibition came to 1.5%.

Take `Cl.NCC(c1cccs1)S(=O)(=O)c1ccccc1` (stereo not given): the Inhibition turned out to be 3.86%.

For `CC1=Nc2ccc(Cl)cc2C(c2ccccc2)N1CCNC(=O)CN(C)C` (stereo not given), the Inhibition amounted to 1.95%.

Consider `CCOc1ccc(OCC(=O)Nc2cc(C)cc(C)c2)cc1`, for which the Inhibition came to 9.23%.

Regarding `Cc1nn2c(O)c3c(nc2c1-c1ccc(F)cc1)CCCC3`, the Inhibition came out at 3.69%.

Turning to `Cc1ccc2[nH]c3c(NCCN(C)C)ncnc3c2c1`, the Inhibition was 2.94%.

`Cc1cc(Cl)c(S(=O)(=O)N2CCCC2)cc1OCC(=O)NC1CCCCC1`: the Inhibition turned out to be 9.11%.

`CCN(CC)CCCN1CCN(C(=O)c2cccc(-c3noc(C(F)(F)F)n3)c2)CC1`: the Inhibition is 1.48%.

`Cc1cc(C)c2cc(C(=O)NC3CCCCCCC3)[nH]c2c1`: the Inhibition is 3.94%.

With `Cc1cccc(NC(=O)c2cc(S(=O)(=O)N(C)c3ccc(F)cc3)ccc2Cl)n1`, the Inhibition worked out at 9.46%.

In the case of `COc1ccc(C2=NCCN2)cc1-c1cn(-c2cccc(C3=NCCN3)c2)nn1.O=C(O)C(F)(F)F.O=C(O)C(F)(F)F`, the Inhibition was found to be 2.35%.

As for `C[C@]1(O)C[C@@H](c2nc(-c3ccc4ccc(-c5ccccc5)nc4c3)c3c(N)nccn32)C1` [LINSITINIB], the Inhibition was 8.51%.

For the compound `CC(C)(C)C(=O)N(CCCCCCN1C[C@H](O)[C@@H](O)[C@H](O)[C@H]1CO)C1CCCCCC1`, the Inhibition stood at 0.83%.

On to `O=C(NCCN1CCCC1)c1cc(NCCN2CCOCC2)nc2ccc(Cl)cc12`, for which the Inhibition came out at 2.97%.

Take `Cc1ccc(NC(=O)CC2COc3ccccc3O2)cc1Cl` (stereo not given): the Inhibition was 2.65%.

Consider `CCC(=O)Nc1ccccc1C(=O)Nc1ccccn1`, for which the Inhibition turned out to be 3.37%.

As to `O=C(NCc1ccoc1)N1CCN(Cc2ccc3c(c2)OCO3)CC1`, the Inhibition is 2.46%.

For `O=C(c1ccc(NCCO)cc1)C1C[C@H]1c1ccc(Cl)cc1` (stereo not given in full), the Inhibition turned out to be 6.88%.

For `CC(C)(C)OC(=O)N1CCC(Cn2nc(-c3cnc4ccccc4c3)c3c(N)ncnc32)CC1`, the Inhibition amounted to 2.29%.
